# From PubChem BioAssay AID686978 (National Center for Advancing Translational Sciences (NCATS), 2013)
# About 64,000 (15%) of roughly 420,000 compounds were called active. Not shown: some 27% with an inconclusive outcome. Calls come from the whole dose curve; as a rule, active = well fitted inhibition curve with a large enough effect; inconclusive = small, poorly fitted or top-dose-only effect; inactive = flat fitted curve, though single readings scatter. The list is a sample of the results.
# Assay: qHTS for Inhibitors of human tyrosyl-DNA phosphodiesterase 1 (TDP1): qHTS in cells in absence of CPT; note: nearly all actives have a fitted effect of over 55% in size
# Conditions: DT40 Tdp1-/- hTDP1 cells, no CPT, ATP luminescence, 48 h; activity change, negative = growth inhibition: at 46.2 µM (top of the series)
# Method in brief: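 Chicken DT40 Tdp1-/- cells stably complemented with human TDP1 were seeded at 400 cells/well with DMSO in place of 20 nM camptothecin. After compound pinning, cells grew at least 48 hr at 37 °C; viability read by CellTiter-Glo luminescence.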
# % is set by controls: 0 for no effect and ±100 for the full control effect; potency is the fitted concentration of half-maximal effect.
Structure (SMILES),"activity change, negative = growth inhibition",Potency
O=c1c(/C=N/O)coc2ccc(Cl)cc12,-19% (inactive),
COc1cccc(-n2cc(C(=O)O)c3ccccc3c2=O)c1,-8.51% (inactive),
CC(C)NC(=S)NN=C1CCCCCCCCCCC1,,13 µM (active)
CC(C)C(=O)Nc1oc(-c2ccccc2)cc1C#N,-16.5% (inactive),
Cn1nnnc1NCc1ccc(Cl)c(Cl)c1,-15% (inactive),
CCOC(=O)C1(Cc2cccc(OC)c2)CCN(Cc2csc(C(C)=O)c2)CC1,,13 µM (active)
O=C(O)CCC(=O)Nc1ccc(N2CCOCC2)cc1,-10.6% (inactive),
NC(=O)C(Cc1ccccc1)NC(=O)C12CC3CC(CC(C3)C1)C2 (stereo not given),-27.5% (inactive),
CCn1nnc(NC(=O)c2c(OC)cccc2OC)n1,,inactive
CCOC(=O)C1(C(F)(F)F)N=C(N(C)C)OC(N(C)C)=N1,-2.16% (inactive),
CC1=C(C(=O)N2CCOCC2)CC(CC(=O)NCc2cccs2)C(=O)N1CCCN1CCCC1=O (stereo not given),-1.36% (inactive),
CCOC(=O)/C(C#N)=C/c1ccc(N2CCN(Cc3ccccc3)CC2)cc1,,20.6 µM (active)
Cc1cc(C)c(C#N)c(Nc2cccc(Br)c2)n1,-1.59% (inactive),
Cc1ccc(NC(=O)c2cc(S(=O)(=O)NCCC3=CCCCC3)ccc2F)cc1C,,25.9 µM (active)
Cc1ccc(NC(=O)Nc2cccnc2)cc1,6.11% (inactive),
O=C1OC(NC(=O)c2ccccc2)C(N2CCOCC2)=C1Cl (stereo not given),-16.7% (inactive),
O=c1nc(NO)ccn1C1CCCO1 (stereo not given),-7.86% (inactive),
CC1=NN(C(=O)CCCc2ccccc2)C(O)(C(F)(F)F)C1 (stereo not given),0.642% (inactive),
COc1ccc(Nc2nc(NCc3ccco3)nc(N/N=C/c3ccccc3Cl)n2)cc1,,23.1 µM (active)
O=C(CC12CC3CC(CC(C3)C1)C2)NCc1ccco1,-0.431% (inactive),
O=C(Cc1ccccc1)NNC1CC(=O)N(c2ccc(Br)cc2)C1=O (stereo not given),-2.99% (inactive),
Cc1ccccc1NC(=O)COc1cccc2c1CCNC2=O,-29.1% (inactive),
CCOC(=O)c1cc2ccccc2nc1C,-9.4% (inactive),
CC(=O)c1nn(-c2ccc(OC(F)(F)F)cc2)nc1Nc1ccccc1,-20.1% (inactive),
CCC(CC)C(=O)Nc1cccc(C(=O)N2CCCC2)c1,-15.9% (inactive),
COc1ccc(CN2CCC(n3nccc3NC(=O)CCCc3ccccc3)CC2)cc1C,,29.1 µM (active)
COc1ccc(S(=O)(=O)NC(C)C(=O)N2CCCCCC2)cc1 (stereo not given),12.3% (inactive),

Structure (SMILES),"activity change, negative = growth inhibition",Potency
Cc1nc2ccc(C(=O)O)cc2[nH]1,-0.0869% (inactive),
CC(=O)c1ccc(NC(=O)Cn2c(=O)oc3ccccc32)cc1,-10.3% (inactive),
O=C(C1CCCO1)N1CCN(C(=S)Nc2cccc(Cl)c2)CC1 (stereo not given),-22.5% (inactive),
Cc1oc2c(c1C(=O)N1CCOCC1)C(=O)c1ccccc1C2=O,,2.59 µM (active)
CSc1ncccc1C(=O)OCC(=O)N1CCOCC1,-3.53% (inactive),
N#CC1=C(N)OC2=C(C(=O)CCC2)C1C1CC=CCC1 (stereo not given),-29% (inactive),
CCc1nn(CC(=O)N2CCN(c3cccc(C(F)(F)F)c3)CC2)c(=O)c2cc3occc3n12,-10.6% (inactive),
NS(=O)(=O)c1ccc(CCNC(=O)c2nc(CS(=O)(=O)c3ccc(Cl)cc3)no2)cc1,2.72% (inactive),
CCOc1ccc(C(=O)NC2CCN(S(=O)(=O)CC)CC2)cc1,-14.8% (inactive),
Cc1noc(C)c1C(=O)N(CC(=O)NC1CCCC1)Cc1ccccc1F,-4.62% (inactive),
O=C(Nc1ccccc1Cl)c1ccc2nsnc2c1,-17.8% (inactive),
O=C(O)C1=C/C(=C/C=[N+]2c3cc(O)c(O[C@H]4OC(CO)[C@@H](O)[C@@H](O)[C@@H]4O)cc3C[C@@H]2C(=O)[O-])C[C@H](C(=O)O)N1 (stereo not given in full),-27.2% (inactive),
CC1CCCN(CC(O)COc2ccc3c(c2)OCO3)C1 (stereo not given),-0.973% (inactive),
Cc1ccsc1-c1cc(C(=O)O)c2c(ccc3ccccc32)n1,5.58% (inactive),
O=C(CNC(=O)c1ccc(F)cc1)c1ccccc1,-19.7% (inactive),
O=S(=O)(O)CCN1CCOCC1,-6.34% (inactive),
CC(C)(C)C(=O)NC1CC2CCCC(C1)N2C(=O)Nc1ccccc1F (stereo not given),1.81% (inactive),
CN(C)/C=C(/C(=O)c1ccccc1)S(=O)(=O)c1ccc(Cl)cc1,-0.434% (inactive),
CCN(c1ncnc2c1cnn2-c1ccc(C)cc1)C1CCCCC1,7.61% (inactive),
CCn1nnnc1SCC(=O)Nc1ccc(N(C)C)cc1,-2.75% (inactive),
Nc1ccccc1SC(C[N+](=O)[O-])c1ccccc1 (stereo not given),,2.31 µM (active)
CN(Cc1ccccc1)c1ncnc2onc(-c3ccc(F)cc3)c12,,18.4 µM (active)
C=CCOc1ccc(/C=C2\SC(=S)N(CCC(=O)O)C2=O)cc1,-18.1% (inactive),
Cc1cc(C)c(C#N)c(SCC(=O)Nc2ccccc2)n1,-16.2% (inactive),
O=C(/C=C/c1ccccc1[N+](=O)[O-])NCC1CCCO1 (stereo not given),6.91% (inactive),
COc1ccc(S(=O)(=O)c2c[nH]c(=S)[nH]c2=O)cc1Cl,-9.17% (inactive),
CC1CCN(C(=O)CCc2nnc3ccc(NCc4ccco4)nn23)CC1,-6.36% (inactive),

Structure (SMILES),"activity change, negative = growth inhibition",Potency
O=C(Nc1nnc(-c2ccccc2)o1)c1cccc(S(=O)(=O)N2CCOCC2)c1,,16.4 µM (active)
CCCNC(=O)N1CCN(C(=O)NCCC)CC1,4.59% (inactive),
CCOC(=O)N1CCN(c2cc(C)c([N+](=O)[O-])cc2F)CC1,,16.4 µM (active)
CSc1ncc(Cl)c(C(=O)Nc2cc(C)ccc2C)n1,15.7% (inactive),
COc1ccc(N2CCN(C(=O)c3ccccc3NC(=O)C3=C(C)OCCS3)CC2)cc1,-29.7% (inactive),
CC1=NN(C(=O)c2ccccc2Br)C(O)(c2cccnc2)C1 (stereo not given),-6.62% (inactive),
CCOc1ccc(NC(=O)c2cccc3c2C(=O)N(CC2CCCO2)C3)cc1 (stereo not given),-27.1% (inactive),
CCN1C[C@@H]2[C@@H]3C(=O)N(C)C(=O)[C@@H]3[C@](C)(C1=O)N2C(=O)c1ccccc1,-1.14% (inactive),
CC(C)CC(=O)Nc1cc(C(F)(F)F)ccc1N1CCOCC1,-14.8% (inactive),
CC(=O)c1ccc(-c2cnc3c(NC=O)cc(-c4cccc(NS(C)(=O)=O)c4)cn23)cc1,,20.6 µM (active)
CS(=O)(=O)N1CCc2cc(C(=O)Nc3ccccc3Br)ccc21,6.47% (inactive),
COc1ccc(C)cc1S(=O)(=O)NCCc1ccccc1,-19.9% (inactive),
C=CCn1c(COc2ccccc2)nnc1SCC(=O)NCC(=O)OCC,-27.1% (inactive),
CC1=C(C(=O)N2CCOCC2)CC(CC(=O)NCc2cccc3ccccc23)C(=O)N1CCC1=CCCCC1 (stereo not given),-28.7% (inactive),
CC(=O)Nc1cc(-c2ccccc2F)cn2c(-c3cccc(C(F)(F)F)c3)cnc12,,0.326 µM (active)
CCOC(=O)[C@@H]1[C@H]2COc3ccc(Br)cc3[C@H]2N2C(=O)N(c3ccc(C)cc3)C(=O)[C@@]12C,,20.6 µM (active)
CCCOC(=O)c1cc2ccccc2oc1=O,-15.6% (inactive),
CC(C)C(=O)N1CC(=O)Nc2ccc(F)cc2C1c1ccc(F)cc1 (stereo not given),-25% (inactive),
CCCC(=O)N1CCC1(C)C(=O)Nc1ccc(-n2cncn2)cc1 (stereo not given),-2.82% (inactive),
Cc1nc(-c2ccc(F)cc2)c(CC(=O)N(C)CC(=O)Nc2c(C)cccc2C)s1,-0.693% (inactive),
COCc1c(C(=O)N/N=C(\C)c2ccncc2)nnn1-c1nonc1N,4.24% (inactive),
CCSc1nnc(NC(=O)c2cc(=O)c3cc(C)c(C)cc3o2)s1,-14.3% (inactive),
CCNC(=O)CC1C(=O)N(c2ccc(OC)cc2)C(=O)N1CCOC (stereo not given),2.07% (inactive),
COCCN(CCOC)S(=O)(=O)c1ccc(/C(O)=C(\C#N)c2nc3ccccc3[nH]2)cc1,-28% (inactive),
CCC(=O)N1CCc2cc(S(=O)(=O)NCCC(=O)Nc3cccc(C)c3C)ccc21,-27.6% (inactive),
CCC(c1nc2ccccc2[nH]1)n1c(=O)c(-c2cccs2)nc2ccccc21 (stereo not given),,18.4 µM (active)
CCC(CC)NC(=O)/C=C/c1cccc([N+](=O)[O-])c1,-26.5% (inactive),

Structure (SMILES),"activity change, negative = growth inhibition",Potency
Cc1cccc(-n2c(=O)c3c(c4cc(C)ccc4n3C)n(CC(=O)Nc3ccccc3Cl)c2=O)c1,-9.55% (inactive),
CN(C)S(=O)(=O)c1ccc(C(=O)N(Cc2cccnc2)c2nc3c(F)cc(F)cc3s2)cc1,-27.9% (inactive),
COc1ccc(CCNC(=O)CN(c2ccccc2)S(C)(=O)=O)cc1OC,9.69% (inactive),
O=C(CSc1nc2ccccc2s1)Nc1ccc(C(=O)O)cc1,22% (inactive),
Cn1c(=O)c2c(nc(SCCNS(=O)(=O)c3ccccc3)n2C)n(C)c1=O,-27.8% (inactive),
COc1ccc(-c2cc(C(=O)Nc3sc4c(c3C(N)=O)CCCC4)no2)cc1,-1.26% (inactive),
CC(=O)OCC(C)n1c(=O)c2ccccc2n1C(C)=O (stereo not given),-18.2% (inactive),
COc1ccc(C(=O)O)cc1S(=O)(=O)NC1CCN(Cc2ccccc2)CC1,-23.7% (inactive),
CCn1ccnc1CNC(=O)CC1C(=O)NCCN1Cc1ccc(F)cc1Cl (stereo not given),1.09% (inactive),
CCCn1nnnc1NCc1ccc(OC)cc1,2.5% (inactive),
CCOc1ccc(OCC)c(NS(=O)(=O)c2ccc3[nH]c(=O)ccc3c2)c1,1.43% (inactive),
CCC(=O)/C=C1\Sc2ccccc2N1CC,-14.8% (inactive),
Cc1ccc(N(CC(=O)NC2CCCCC2)C(=O)CCCC(=O)Nc2ccccn2)c(C)c1,-18.2% (inactive),
Cc1cc(C)n(C(=O)c2ccc(C)c(S(=O)(=O)N3CCOCC3)c2)n1,-0.443% (inactive),
COC(=O)c1ccc(NC(=O)CCc2c(C)nc3c(c(C)nn3-c3ccc(C)cc3)c2C)cc1,,6.51 µM (active)
CCN(CC)CCN(C(=O)c1cc(Cl)sc1Cl)c1nc2cc3c(cc2s1)OCO3,-28.6% (inactive),
COc1ccc(CCNc2cc(C)nc3c(-c4ccc(Cl)cc4)c(C)nn23)cc1OC,,18.4 µM (active)
CCCCN1C(=O)/C(=C/C=C2/C=Cc3ccccc3N2CC)SC1=S,,8.2 µM (active)
COc1cccc(Cn2c(SCc3ccc(C(=O)N4CCCCC4)cc3)nc3ccncc32)c1,,20.6 µM (active)
CCOc1ccc(/C=N/Nc2nncc(-c3ccccc3)n2)cc1OC,,14.6 µM (active)
COc1cc2[nH]c(=S)n(Cc3ccc(F)cc3)c(=O)c2cc1OC,-23.7% (inactive),
O=C(NNC(=S)NC1CC2CCC1C2)c1ccc(Cl)cc1 (stereo not given),,23.1 µM (active)
CCSc1nc2sc3c(c2c(=O)[nH]1)CC(C)(C)OC3,-19.9% (inactive),
COc1cc(CNCCSc2nnnn2C)ccc1OCc1ccc(Cl)cc1Cl,,23.1 µM (active)
